Compound activity from PubChem.
Many of the other results were omitted from the sample, so hits are more common in it than they were.
Methyltransferases = Primary Screen for Target Class Profiling of Small Molecule Inhibitors of Methyltransferases. calls only at 40 µM. AID 1745853, 2022. 25,000 tested, 3.9% active. purified enzyme, MTase-Glo SAH luminescence; hits give low values; call rule not given here
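Each enzyme was reacted with SAM and its substrate, with compounds tested once at 40 uM; SAH formed was read by MTase-Glo luminescence.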
An asterisk follows results filed as active; i = inactive; + = active, no number; ! = repeats disagree. % is scaled to controls: 0 for no effect and ±100 for the full control effect.

SMILES	Methyltransferases
CC1CCC(NC(=O)C2(C)Cn3c(cc4occc43)C(=O)N2CCCN2CCCCC2)CC1 (stereo not given)	i
CC(Oc1cc(-n2cnc3ccc(CN4CCN(C)CC4)cc32)sc1C(N)=O)c1ccccc1C(F)(F)F (stereo not given)	+
CCCOc1ccc(CN2C(=O)c3cc4occc4n3CC2(C)C(=O)NC2CCCCC2C)cc1 (stereo not given)	i
Cc1ccc(S(=O)(=O)c2nnn3c2nc(N2CCOCC2)c2cc(Cl)ccc23)cc1C	i
Cc1nc([C@](C)(O)CO)sc1-c1cnc(N)c(O[C@H](C)c2cc(F)ccc2-n2nccn2)c1	+
COc1ccc(CN2C(=O)c3cc(-c4ccccc4)nn3CC2(C)C(=O)NCc2ccccc2)c(OC)c1 (stereo not given)	i
CC(C)Cn1c(=O)c2ccccc2n2c(=O)n(CC(=O)N3CCN(c4ccccc4F)CC3)nc12	i
Cc1ccc(Cn2c(=O)c3ccc(C(=O)NCC(C)C)cc3n3c(=O)n(Cc4ccccc4)nc23)cc1	i
CC(C)Oc1ccc(CN2C(=O)c3cc4ccccc4n3CC2(C)C(=O)NCc2ccccc2)cc1 (stereo not given)	i
COc1ccc(-c2nc3ccccc3[nH]2)cc1	+
COc1ccc2c(c1)c(NC(C)=O)c1n2CC(C)(C(=O)NC2CCCCC2)N(CCN(C)C)C1=O (stereo not given)	i
Cc1ccc(NC(=O)Cn2c(=O)oc3cc(S(=O)(=O)N4CCCC4)ccc32)cc1C	i
COc1ccc(NS(=O)(=O)c2cc3[nH]c(=O)[nH]c3cc2Cl)cc1	i
CSCC1OC(n2cnc3c(=O)[nH]cnc32)C(O)C1O (stereo not given)	i
COCCOC(=O)C1=C(C)NC(C)=C(C(=O)OC(C)C)C1c1cccc([N+](=O)[O-])c1 (stereo not given)	i
CNC(=O)c1ccccc1Nc1nc(Nc2ccc(N3CCNCC3)cc2)ncc1Cl	+
CC1CCC(NC(=O)C2(C)Cn3c(cc4occc43)C(=O)N2CCCN2CCOCC2)CC1 (stereo not given)	i
CC(C)OCCCn1c(=O)c2ccccc2n2c(CCC(=O)Nc3cccc(Cl)c3)nnc12	i
COc1ccccc1CNC(=O)C1(C)Cn2nc(-c3ccccc3)cc2C(=O)N1Cc1ccccc1C (stereo not given)	i
CC(=O)NC(Cc1ccccc1)C(=O)NC(C(=O)O)C(C)C (stereo not given)	i
CCCN1C(=O)c2cc(C(=O)NCCOC)nn2CC1(C)C(=O)NC1CCCC1 (stereo not given)	i
COc1cc2c(cc1OC)CN(C(=O)/C=C/c1c(-c3ccccc3)n(C)c3ncccc13)CC2	+
COc1ccc(N2C(=O)c3ccc(-c4ccco4)n3CC2(C)C(=O)NCc2ccccc2)cc1 (stereo not given)	i
O=C(NCc1ccncc1)c1ccc(-c2cccs2)nc1	i
CCOC(=O)c1cc2n(n1)CC(C)(C(=O)NC1CCCC1)N(Cc1cccc(F)c1)C2=O (stereo not given)	i
SMILES	Methyltransferases
CC(C)(C)CC(C)(C)c1ccc(OCCOCC[N+](C)(C)Cc2ccccc2)cc1	+
CCOC(=O)c1cc2n(n1)CC(C)(C(=O)NCCCOC)N(c1ccc(OC)c(OC)c1)C2=O (stereo not given)	i
CCOC(=O)c1cc2n(n1)CC(C)(C(=O)NC1CCC(C)CC1)N(c1cccc(Cl)c1C)C2=O (stereo not given)	i
CC(=O)N[C@@H](CS)C(=O)O	i
CCCCc1nc2c3ccccc3n(CC(=O)N3CCN(c4ccc(F)cc4)CC3)c(=O)n2n1	i
O=C(CCn1ccc2cc(S(=O)(=O)N3CCCCC3)ccc21)NCc1cccc(F)c1	i
C=C1C(=O)OC2/C=C(\C)CC/C=C(\C)CC(OC(C)=O)C12 (stereo not given)	i
Cc1ccc(C)c(NS(=O)(=O)c2ccc3[nH]c4c(c3c2)CCCC4)c1	i
Fc1ccc(C(OCCCc2cnc[nH]2)c2ccc(F)cc2)cc1	+
CCOc1ccc(CCNC(=O)CCCn2ccc3cc(S(=O)(=O)N4CCCC4)ccc32)cc1	i
COc1cccc(CNC(=O)CCn2ccc3cc(S(=O)(=O)N4CCCCC4)ccc32)c1	i
CCOC(=O)C(C)Oc1cc2oc(=O)cc(-c3ccccc3)c2cc1Cl (stereo not given)	i
CC(=O)Nc1c2n(c3ccc(F)cc13)CC(C)(C(=O)NC1CCCCCC1)N(C1CCCCCC1)C2=O (stereo not given)	i
OC[C@H]1O[C@@H](OCCc2ccc(O)cc2)[C@H](O)[C@@H](O)[C@@H]1O	i
CN1CCc2cccc3c2C1Cc1ccc(O)c(O)c1-3 (stereo not given)	+
Cc1cccc(NC(=O)N2CCn3cccc3C2Cc2ccccc2)c1C (stereo not given)	i
CCOC(=O)C1CCN(C(=O)CCn2ccc3cc(S(=O)(=O)N4CCCCC4)ccc32)CC1	i
O=C(CCc1nnc2n(CCc3ccccc3)c(=O)c3ccccc3n12)NCCCN1CCOCC1	i
CN1CCCN(CC(=O)N2CCCC(c3ccc(C(=O)O)cc3)C2)CC1 (stereo not given)	i
Cc1ccc(Cn2c(=O)c3ccccc3n3c(=O)n(CC(=O)Nc4cccc(F)c4)nc23)cc1	i
O=C(NCc1cccc(Cl)c1)c1sc(=S)n2c1[nH]c(=O)c1cc3c(cc12)OCO3	+
Cc1ccc(Cl)cc1N1C(=O)c2cc3occc3n2CC1(C)C(=O)NC1CCCCCC1 (stereo not given)	i
CCC(C(=O)NCc1cccc(OC)c1)n1ccc2cc(S(=O)(=O)N3CCCCC3)ccc21 (stereo not given)	i
O=C(O)CNC(=O)CNC(=O)CNC(=O)CSC(=O)c1ccccc1	i
COc1ccc(CNC(=O)c2cc3n(n2)CC(C)(C(=O)NC2CCCC2)N(C)C3=O)cc1OC (stereo not given)	i
SMILES	Methyltransferases
Cc1cc2c(cc1S(=O)(=O)N1CCN(c3ccccc3)CC1)n(C)c(=O)n2C	i
O=S(=O)(c1ccccc1)c1nnn2c1nc(N1CCCCC1)c1ccccc12	i
CC(C)[C@H](C(=O)Nc1ccc(C(=O)NO)cc1)c1ccccc1	+
CN1CCN(c2ccc(C(=O)Nc3n[nH]c4ccc(Cc5cc(F)cc(F)c5)cc34)c(NC3CCOCC3)c2)CC1	i
CC1(C(=O)NCc2ccc(F)cc2)Cn2cnc(C(=O)Nc3cc(F)ccc3F)c2C(=O)N1C1CC1 (stereo not given)	i
CCOc1ccc(CNC(=O)c2ncn3c2C(=O)N(CC)C(C)(C(=O)NC2CCCC2)C3)cc1 (stereo not given)	i
CN1C(=O)c2cc(C(=O)NCc3ccc(F)cc3)nn2CC1(C)C(=O)NC1CCCCCC1 (stereo not given)	i
CCC1CCCCN1CCCN1C(=O)c2cc3occc3n2CC1(C)C(=O)NC1CCC(C)CC1 (stereo not given)	i
CCn1c(-c2nonc2N)nc2c(C#CC(C)(C)O)ncc(OCC3CCCNC3)c21 (stereo not given)	+
CCc1nc(NC(=O)Cn2nc3c(cc2=O)CCCC3)sc1C	i
